Results taken from PubChem BioAssay AID1117319 (Southern Research Institute, 2015).
Several values for one entry are separate records, joined by “and”; a condition that tells them apart may be missing. Equal values may be shown once. Screen size: about 260,000 compounds; about 1,500 (0.58%) were called active. Roughly 5% stayed inconclusive and do not appear here.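 Rule for the calls: active = inhibition above a set limit at one or more doses, reproduced on every date tested; inconclusive = results disagree between test dates, or hit never tested in dose response; inactive = the rest.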 A selection follows. Measured potencies and affinities stand elsewhere.

Target: Virion infectivity factor (Human immunodeficiency virus type 1 group M subtype B (isolate BH10)) + Virion infectivity factor (Human immunodeficiency virus type 1 group M subtype B (isolate BRU/LAI)) + Virion infectivity factor (Human immunodeficiency virus type 1 group M subtype B (isolate PCV12)) + Virion infectivity factor (Human immunodeficiency virus type 1 group M subtype B (isolate HXB2)) + DNA dC->dU-editing enzyme APOBEC-3G (Homo sapiens) (UniProt P69720+P69721+P69722+P69723+Q9HC16)
Assay: inhibitors of Vif binding to APOBEC3G peptide, primary screen, biochemical, TR-FRET, GST-Vif 1-94, biotin-A3G peptide, dose response retest (AID 1117319);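 note: Vif residues 1-94 fused to GST binding biotinylated APOBEC3G peptide 110-148; 0% = full assay without inhibitor and 100% = GST in place of GST-Vif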
Conditions: hits give high values

inhibition, inactive:
O=C(c1ccc(Cl)cc1)c1cnc(-c2ccc(Cl)cc2)s1 -4.73%, O=C(CCCCl)Nc1c2c(nn1-c1ccccc1)CSC2 -3.73%, Cc1cc2nc(C3CCN(Cc4nnnn4Cc4cccs4)CC3)[nH]c2cc1C 1.05%, COC(=O)C1CC(c2ccccc2)N(c2ccccc2)O1 (stereo not drawn) -1.63%, CS(=O)(=O)N1CCCC(C(=O)NCCN2CCC(Cc3ccccc3)CC2)C1 (stereo not drawn) -4.71%, CS(=O)(=O)N1CCCC(C(=O)NCCCN2CCN(Cc3ccccc3)CC2)C1 (stereo not drawn) 8.72%, COc1ccccc1/C=C/C(=O)OCC(=O)Nc1ccccc1Sc1ccccc1 -5.26%, Cc1cc(C(=O)N(C)Cc2c(F)cccc2Cl)c2ccccc2n1 -2.57%, Cc1ccc(S(=O)(=O)CCC(=O)OCc2cc(C)ccc2C)cc1 4.12%, CCn1c(C)cc(C(=O)CSc2nnc(-c3ccco3)o2)c1C 6.55%, Cc1cc(C(=O)CSc2ncccn2)c(C)n1Cc1ccco1 -2.83%, COc1cccc(/C=C/C(=O)OCC(=O)Nc2cc(S(=O)(=O)N3CCOCC3)ccc2C)c1 -9.36%, CCN(CC(=O)NCc1cccs1)C(=O)c1ccc(S(=O)(=O)Nc2ccccc2Cl)cc1 1.56%, CC(=O)Nc1cccc(NC(=O)COc2ccccc2C)c1 -7.35%, Cc1noc(C)c1COc1cccc(C(=O)N(C)Cc2cccs2)c1 -1.46%, COc1ccc2c(c1O)C(=O)c1ccccc1C2=O 23.1%, CC1(C)CC(=O)C(N=Nc2ccc(OC(F)F)cc2)=C(O)C1 12.4%, Cc1cccc(NC(=O)c2ccc(C)c(S(=O)(=O)N3CCCCC3)c2)n1 2.93%, Cc1ccccc1NC(=O)COC(=O)c1cc(=O)c2ccccc2o1 -5.37%, O=Cc1ccc(O)c(O)c1 0.2%, NC(N)=N/N=C/c1ccc(OCc2ccccc2)cc1 -2.74%, COc1ccc(/C=N/N=C/c2ccc(OC)c(O)c2)cc1O -4.01%, Oc1ccc(/C=N/N=C/c2ccc(O)cc2)cc1 4.98%, Oc1ccc(/C=N/N(c2ccccc2)c2ccccc2)cc1O 26.2%, CC(=O)Nc1ccc(N=Cc2ccc(OCc3ccccc3)cc2)cc1 21.2%, Cc1nc(SC(C)C(=O)c2c(N)n(C)c(=O)n(C)c2=O)c2c(C)c(C)sc2n1 (stereo not drawn) -0.67%, CCOc1ccc(NC(=O)C(C)Sc2nnnn2C)cc1 (stereo not drawn) 0.56%, COc1cccc(NC(=O)CN(C)C(=O)CN2C(=O)NC(C)(c3ccc4ccccc4c3)C2=O)c1 (stereo not drawn) 9.34%, Cc1ccc(C)c(NS(=O)(=O)c2ccc(OCC(=O)N3CCCC3)cc2)c1 1.52%, CS(=O)(=O)c1ccc(C(=O)OCC(=O)NC(=O)Cc2ccccc2)cc1 -0.73%, COc1ccc(-n2c(SCC(C)=O)nc3sc(C)c(C)c3c2=O)cc1 -12.1%, CC(C)(C)c1c(Cl)c(O)c(-c2ccccc2)c(=O)n1-c1ccccc1 11.4%, CCN(c1ccccc1)S(=O)(=O)c1ccc2c(c1)N(C(C)=O)CCS2 -1.04%, COc1ccccc1-c1nn(-c2ccccc2)cc1C(=O)NCC(c1ccco1)N1CCCC1 (stereo not drawn) 1.07%, CCOC(=O)N1CCN(S(=O)(=O)c2ccc(OC)c(Cl)c2Cl)CC1 3.84%, Fc1ccc2c(c1)c1n[nH]c(=S)nc1n2CCc1ccccc1 0.89%, O=C(Nc1ccc2c(c1)C(=O)c1ccccc1-2)c1ccccc1 4.11%, O=C1C=C(Nc2ccccc2)C(=O)c2ccccc21 1.37%, NC(Cc1ccc2nonc2c1)C(=O)O (stereo not drawn) 17.1%, O=C(c1ccccc1)N(Nc1ccccc1)c1ccccc1 11.5%, CC(C)C(=O)NN(C(=O)c1ccccc1)c1ccccc1 -2.08%, COc1ccc2cc(C#N)c(Nc3cccc(F)c3)nc2c1 -0.27%, S=c1[nH]nc(NC2CCCCC2)s1 2.41%, CCOc1cc(C2Nc3ccccc3C(=O)N2c2ccccc2)ccc1O (stereo not drawn) 24.7%, COc1cc(C2Nc3ccccc3C(=O)N2c2ccccc2OC)ccc1O (stereo not drawn) -3.51%, CCCCOC(=O)c1cccc(NC(=O)CCC(=O)O)c1 -3.12%, NC(=O)c1ncc(C(F)(F)F)cc1Oc1cccnc1 -3.05%, CCN(C(=O)COC(=O)CNC(=O)c1ccc2ccccc2c1)C1CCS(=O)(=O)C1 (stereo not drawn) 11.8%, CCc1ccc(NC(=O)C2CCN(S(C)(=O)=O)CC2)cc1 -4.22%, Cc1ccc(NC(=O)C2CC3CCC2C3)c(Br)c1 (stereo not drawn) -0.68%, COc1ccc(NC(=O)C(NC(C)=O)C(=O)NCc2ccccc2OC)cc1 (stereo not drawn) 19.8%, COc1cc2cccc(OC)c(=O)c2c(O)c1OC 4.6%, Oc1cccc2cc3cccc(O)c3c(O)c12 -5.93%, CCOC(=O)c1sc(NC(=O)Nc2ccc(F)cc2)nc1C 24.7%, Nc1ccc(N2CCCCC2)c(Cl)c1 19.8%, Clc1ccccc1CN1CCN(c2ncccn2)CC1 -5.95%, CC1CCC2(CC1)NC(=O)N(CC(=O)NCc1ccc(Cl)cc1)C2=O (stereo not drawn) -14%, O=C(CNC(=O)c1ccc(Br)cc1)N/N=C/c1ccc[nH]1 -7.5%, Cc1nc2ccccc2c(-c2ccccc2)c1CC(=O)O -8.12%, Cc1nc2ccccc2n1CC(=O)c1ccccc1 6.29%, CCOC(=O)c1cnc2c(cnn2C)c1Cl 6.51%, COc1cc(OC)c(-c2oc3ccccc3c(=O)c2O)c(OC)c1 4.4%, COc1cc(OC)c2c(c1)OC(c1ccc(OC)c(OC)c1)C(O)C2=O (stereo not drawn) 5.17%, COc1ccc(C(=O)OCCN=C2NS(=O)(=O)c3ccccc32)cc1OC 0.81%, CC12CCCc3c(O)cc(=O)n(c31)-c1ccccc12 (stereo not drawn) 0.05%, O=C(NN1C(=O)/C(=C/C=C/c2ccccc2)SC1=S)c1ccncc1 10.1%, COc1cc(/C=C2\SC(=S)N(NC(=O)c3ccccc3O)C2=O)ccc1O 5.15%, O=C1/C(=C/c2cccs2)SC(=S)N1NS(=O)(=O)c1ccccc1 -2.36%, Cn1cccc1/C=C1\SC(=S)N(NC(=O)c2ccccc2O)C1=O 27.8%, O=C(NN1C(=O)/C(=C/c2cccs2)SC1=S)c1ccncc1 -1.89%, CC(/C=C1\SC(=S)N(NS(=O)(=O)c2ccccc2)C1=O)=C\c1ccccc1 -6.38%, Cc1c(C(=O)NCc2ccccn2)sc2nc(-c3ccc(F)cc3)cn12 0.67%, Cc1ccc(NC(=O)CC2C(=O)NC3CCCCC3N2C(=O)c2ccc(F)cc2)cc1C (stereo not drawn) 1.01% and 26.2%, Cc1nn(Cc2cccc(Oc3ccccc3)c2)c(C)c1NC(=O)NC12CC3CC(CC(C3)C1)C2 -5.96%, Clc1ccc(CSc2cc3c(nn2)-c2ccccc2CC3)cc1Cl -6.32%, CC1(C(=O)OCC(=O)Nc2ccccc2Cl)CC1(Cl)Cl (stereo not drawn) -10.2%, Cc1c(Cl)ccc(S(=O)(=O)NCCN2CCOCC2)c1Cl 6.83%, O=CN1CCN(C2CC(=O)N(c3ccc(Br)cc3)C2=O)CC1 (stereo not drawn) 22.2%, Cc1ccc(Oc2ccccc2/C=C/C(=O)O)cc1 7.01%, COc1ccc(Cl)cc1NC(=O)c1noc2c1CCCC2 -11.1%, CC(=O)c1ccc(NC(=O)c2noc3c2CCC3)cc1 -4.79%, COC(=O)c1ccccc1NC(=O)c1noc2c1CC(C(C)(C)C)CC2 (stereo not drawn) -0.63%, CC(C)(C)C1CCc2onc(C(=O)Nc3ccc(F)cc3F)c2C1 (stereo not drawn) 2.83%, Cc1ccc(NC(=O)c2noc3c2CCC3)cc1C -3.45%, COC(=O)c1ccccc1NC(=O)c1noc2c1CCCC2 3.34%, COc1cc(NC(=O)c2noc3c2CCCC3)c(OC)cc1Cl 11.1%, O=C(Nc1ccccc1C(=O)N1CCOCC1)c1noc2c1CCCC2 -4.02%, CCS(=O)(=O)c1ccc(-c2csc(-c3ccc(Cl)cc3)n2)c(Cl)c1Cl 2.97%, CN(CCCNC(=O)CCCOc1cc(=O)n(C)c2ccccc12)Cc1ccccc1 4.88%, CN(C)C(CNC(=O)c1cccc(S(=O)(=O)NCc2ccccc2)c1)c1ccco1 (stereo not drawn) 0.14%, O=C(CC1SC(N2CCCC2)=NC1=O)Nc1ccc(C(=O)NCc2ccc(F)cc2)cc1 (stereo not drawn) 4.94%, COc1cc(OC)cc(-n2nnnc2SCC(=O)NCc2cccs2)c1 6.88%, O=C(O)CCCCCNS(=O)(=O)/C=C/c1ccccc1 1.37%, CCN(CC(=O)Nc1ccc(NC(C)=O)cc1)C(=O)/C=C/c1c(C)nn(-c2ccc(F)cc2)c1Cl 0.81%, COC(=O)c1ccccc1NC(=S)NC(=O)C1CC1 0.95%, COC(=O)c1ccccc1NC(=S)NC(=O)C1CCCCC1 -4.52%, COc1cc(NCc2ccccc2O)c2ncccc2c1 3.48%, COc1cc(NCCCCC(C)N)c2nccc(C)c2c1 (stereo not drawn) 9.33%
